# From PubChem
# SRC1 TRFRET art: flags TR-FRET format artefacts in PPARgamma SRC-1 recruitment agonist screen. TR-FRET detection artefact counter-screen, emission ratio; hits give high values. TR-FRET ratio at 8 µM. 0.34% of 99,000 active; in the data active = TR-FRET ratio above about 2300
# PPARg SRC1 recr: agonists of human PPARgamma SRC-1 coactivator recruitment. 0.41% of 200,000 active. PPARgamma-SRC-1 coactivator recruitment biochemical assay. AID 631. activation, % at 8 µM. P37231; in the data active = activation above about 19%;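 also: 0% = DMSO and 100% = reference agonist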
# PPARg SRC-3 ag: PPARgamma-driven SRC-3 recruitment agonism; activation, % at 8 µM; 0.26% of 200,000 active; P37231; biochemical PPARgamma/SRC-3 coactivator recruitment assay; AID 731; in the data active = activation above about 23%;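 also: 0% = DMSO and 100% = reference agonist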
# SRC3 TRFRET art: TR-FRET artefact, counter-screen to PPARgamma/SRC-3 agonist assay | AID 1048 | PPARgamma/SRC-3 format; hits give high values | TR-FRET ratio at 8 µM | 0.39% of 99,000 active
# PPARg SRC-2 ag: PPARgamma-driven SRC-2 recruitment agonism. P37231. PPARgamma LBD-SRC-2 recruitment, biochemical. activation, % at 8 µM. 0.34% of 200,000 active. AID 1032; in the data active = activation above about 22%;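 also: 0% = vehicle and 100% = reference agonist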
# SRC2 TRFRET art: counter-screen for PPARgamma SRC-2 recruitment agonists: TR-FRET artefact. hits give high values. TR-FRET ratio at 8 µM. 0.4% of 200,000 active. AID 1049
# PPARg SRC2 conf: human PPARgamma SRC-2 recruitment agonism, confirmation | shares compounds with PPARg SRC-3 ag | biochemical SRC-2 recruitment by PPARgamma | activation, % at 8 µM | 52% of 790 active | AID 1297; in the data active = activation above about 22%;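 also: 0% = vehicle alone and 100% = reference agonist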
# PPARg SRC1 ag: human PPARgamma SRC-1 recruitment agonism, confirmation; shares compounds with PPARg SRC-3 ag; PPARgamma–SRC-1 coactivator recruitment biochemical assay; activation, % at 8 µM; 43% of 790 active; AID 1300; in the data active = activation above about 20%;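 also: 0% = vehicle wells and 100% = reference agonist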
# PPARg SRC3 conf: human PPARgamma SRC-3 recruitment agonism, confirmation; shares compounds with PPARg SRC-3 ag; AID 1301; activation, % at 8 µM; biochemical PPARgamma-SRC-3 coactivator recruitment, agonist mode; 29% of 790 active; in the data active = activation above about 24%;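 also: 0% = vehicle wells and 100% = reference agonist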
# Target sequence (P37231 whole entry, looked up): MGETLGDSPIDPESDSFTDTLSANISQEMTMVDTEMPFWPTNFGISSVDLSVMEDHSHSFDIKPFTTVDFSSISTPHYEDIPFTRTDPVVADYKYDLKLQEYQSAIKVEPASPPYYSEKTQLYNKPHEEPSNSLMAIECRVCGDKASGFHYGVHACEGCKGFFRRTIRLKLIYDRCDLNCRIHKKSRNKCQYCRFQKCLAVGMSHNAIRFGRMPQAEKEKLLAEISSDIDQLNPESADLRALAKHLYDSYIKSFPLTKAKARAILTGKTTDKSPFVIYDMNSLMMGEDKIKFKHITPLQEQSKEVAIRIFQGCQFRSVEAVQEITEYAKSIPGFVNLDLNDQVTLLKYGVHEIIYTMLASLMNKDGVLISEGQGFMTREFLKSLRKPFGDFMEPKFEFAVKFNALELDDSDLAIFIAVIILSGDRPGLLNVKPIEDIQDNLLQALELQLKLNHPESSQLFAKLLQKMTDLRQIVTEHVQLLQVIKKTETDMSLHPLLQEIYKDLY
# Target sequence (Q9Y6Q9 whole entry, looked up): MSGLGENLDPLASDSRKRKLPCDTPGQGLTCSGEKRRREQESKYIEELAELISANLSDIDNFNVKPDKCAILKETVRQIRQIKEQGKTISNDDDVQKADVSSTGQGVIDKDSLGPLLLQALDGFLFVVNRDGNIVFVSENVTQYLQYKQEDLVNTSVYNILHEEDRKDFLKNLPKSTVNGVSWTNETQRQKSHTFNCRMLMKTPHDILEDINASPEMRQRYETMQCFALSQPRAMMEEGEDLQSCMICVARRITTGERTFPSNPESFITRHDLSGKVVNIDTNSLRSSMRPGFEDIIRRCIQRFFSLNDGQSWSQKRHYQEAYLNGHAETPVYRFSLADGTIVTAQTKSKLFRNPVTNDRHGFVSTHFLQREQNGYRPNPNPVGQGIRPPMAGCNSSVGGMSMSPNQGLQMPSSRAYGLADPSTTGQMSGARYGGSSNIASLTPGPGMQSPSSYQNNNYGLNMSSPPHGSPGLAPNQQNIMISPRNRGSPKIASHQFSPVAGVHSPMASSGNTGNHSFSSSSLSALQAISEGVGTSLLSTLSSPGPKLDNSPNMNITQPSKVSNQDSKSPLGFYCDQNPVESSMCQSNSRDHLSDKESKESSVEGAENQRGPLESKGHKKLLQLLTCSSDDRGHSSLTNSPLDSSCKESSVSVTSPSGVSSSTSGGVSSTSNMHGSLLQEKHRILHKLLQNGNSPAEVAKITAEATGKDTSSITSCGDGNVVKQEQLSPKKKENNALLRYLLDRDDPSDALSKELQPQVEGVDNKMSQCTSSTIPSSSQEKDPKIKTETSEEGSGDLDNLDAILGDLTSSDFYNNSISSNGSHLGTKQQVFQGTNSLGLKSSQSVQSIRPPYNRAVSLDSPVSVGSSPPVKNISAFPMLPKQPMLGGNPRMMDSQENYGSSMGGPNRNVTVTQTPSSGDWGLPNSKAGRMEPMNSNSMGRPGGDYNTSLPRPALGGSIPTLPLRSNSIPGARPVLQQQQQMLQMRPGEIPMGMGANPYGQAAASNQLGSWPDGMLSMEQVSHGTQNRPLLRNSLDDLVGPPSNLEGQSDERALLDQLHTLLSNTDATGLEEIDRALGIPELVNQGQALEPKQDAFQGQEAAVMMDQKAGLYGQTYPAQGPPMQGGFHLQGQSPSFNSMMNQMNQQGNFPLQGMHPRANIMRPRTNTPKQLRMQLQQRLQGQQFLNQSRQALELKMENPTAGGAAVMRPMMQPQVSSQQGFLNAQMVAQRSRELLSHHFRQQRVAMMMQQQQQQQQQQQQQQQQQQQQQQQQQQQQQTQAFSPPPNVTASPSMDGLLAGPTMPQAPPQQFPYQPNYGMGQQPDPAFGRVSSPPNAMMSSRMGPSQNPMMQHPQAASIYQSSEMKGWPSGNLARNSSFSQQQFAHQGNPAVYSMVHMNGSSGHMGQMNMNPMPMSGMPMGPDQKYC
# An asterisk follows results filed as active; x = not tested or not shown. This is a sample that favours compounds with a hit; in the whole collection about 0.9% have one here. Rule as the data show it, unless noted: active = TR-FRET ratio above about 2000; inactive = the rest.
SMILES,SRC1 TRFRET art,PPARg SRC1 recr,PPARg SRC-3 ag,SRC3 TRFRET art,PPARg SRC-2 ag,SRC2 TRFRET art,PPARg SRC2 conf,PPARg SRC1 ag,PPARg SRC3 conf
O=C(N/N=C/c1ccc(N2CCOCC2)cc1)C1COc2ccccc2O1 (stereo unspecified),1656,0,-7,1461,-6,1388,x,x,x
COC(=O)CCS(=O)(=O)c1nc(-c2ccccc2)cc(C(F)(F)F)n1,x,21*,9,x,5,1639,8,16,11
O=C(c1ccco1)N1CCN(S(=O)(=O)c2ccccc2[N+](=O)[O-])CC1,2222,7,1,1538,5,1508,x,x,x
COc1ccc(OCC(=O)Nc2cccc(NC(=O)COc3ccc(OC)cc3)n2)cc1,x,9,10,x,15,1570,x,x,x
COc1ccc(N2CCN(C(=O)c3ccc(Cn4c(=S)[nH]c5ccc(N6CCOCC6)cc5c4=O)cc3)CC2)cc1,1727,4,8,1821,0,1719,x,x,x
CCn1c(=O)cc(SCC(=O)N2CCN(C)CC2)c2ccccc21,x,27*,40*,x,34*,2120*,30*,20*,21
COc1ccc(CNC(=O)CSc2nc(-c3ccccc3)cc(-c3cccs3)c2C#N)cc1,x,14,22,x,55*,3077*,26*,25*,13
COc1ccccc1CNC(=O)CSc1cc(=O)n(C)c2ccccc12,2191,22*,10,1939,25*,2116*,7,9,5
COc1c([N+](=O)[O-])c(=O)n(-c2ccccc2)c2ccccc12,1486,0,-2,1497,0,1565,x,x,x
CCn1c(=O)cc(SCC(=O)NCc2cccnc2)c2ccccc21,x,21*,2,x,18,1938,20,14,11
CCO[C@@H]1OC(C(=O)N2CCN(Cc3ccc4c(c3)OCO4)CC2)=C[C@H](C2CC2)[C@H]1CCCO,1851,0,-1,1689,11,1553,x,x,x
COc1ccc(C2C(C(=O)c3cccs3)=C(O)C(=O)N2c2nncs2)cc1 (stereo unspecified),x,27*,26*,x,13,1901,24*,19,14
CS(=O)(=O)c1sc2nc(-c3cccs3)cc(-c3ccccc3)c2c1N,x,22*,25,x,30*,2002*,28*,22*,21
N#Cc1ccsc1NC(=O)CN1CCN(S(=O)(=O)c2ccc3ccccc3c2)CC1,2399*,19,8,2536*,28*,2346*,11,10,6
C=CCNC(=S)NNC(=O)c1ccc(=O)n(Cc2ccc(Cl)cc2Cl)c1,1846,14,31*,1621,1,1605,8,10,19
Cc1ccc(NC(=S)N(CCCN2CCOCC2)Cc2cccnc2)cc1C,1788,3,-4,1338,0,1699,x,x,x
Cc1cc2cc(CNS(=O)(=O)c3ccc4ccccc4c3)ccc2n1C,x,18,38*,x,21,3303*,104*,79*,65*
Cc1[nH]c2ccccc2c1/C=C/c1cc[n+](C)cc1,x,25*,17,x,10,1692,17,13,12
C=CCn1c(-c2csc(-c3ccc(OC)c(OC)c3)n2)n[nH]c1=S,2209,11,13,1975,23*,2116*,20,15,14
CC(C)c1ccc(C2CC(c3ccc(Br)cc3)=NN2C(N)=S)cc1 (stereo unspecified),2207,6,8,1878,7,1708,x,x,x
C=CCOc1c(Cl)cc(CNc2ccc(N(C)C)cc2)cc1OC,x,60*,120*,x,103*,2956*,9,9,6
Cc1c(O)c2c3c(cccc3c1O)C(=O)N(c1ccccc1)C2=O,2683*,24*,14,2155*,22*,2078*,26*,16,19
CC(C1CC2CCC1C2)n1c(-c2ccco2)n[nH]c1=S (stereo unspecified),1926,-1,-2,1461,1,1692,x,x,x
O=C(Nc1ccc(Oc2nnc(-c3ccccc3)c3ccccc23)cc1)c1ccccc1,1896,3,4,1640,1,1573,x,x,x
Cc1ccc2nc(-c3cccc(NC(=O)c4ccc5c(c4)OCCO5)c3)oc2c1,x,-10,-10,x,-2,1507,x,x,x
Cc1onc(-c2c(Cl)cccc2Cl)c1C(=O)N1C=CC(C(F)(F)F)=NCC1,x,4,10,x,10,1675,x,x,x
